In PubChem BioAssay (Tox21):
Several values for one entry are separate records, joined by “and”; a condition that tells them apart may be missing. Equal values may be shown once. Inconclusive results are not listed. A call without a number means that no potency is given here. Some compounds were tested as several samples or in several runs, with calls that do not always agree. Activity calls are given as the source filed them. Unless noted, the call rests on the fitted dose curve; in most records, active means well fitted curve in the direction sought with a large enough effect in the repeat runs; inconclusive means weak or mixed curves; inactive means no such curve, though single readings can be large; an effect the other way counts as inactive or inconclusive.

Experiment: qHTS assay to identify small molecule antagonists of the progesterone receptor (PR) signaling pathway - cell viability counter screen (AID 1346798); further: nearly all actives have a fitted effect of over 50% in size
Conditions: PR-UAS-bla HEK293T viability, CellTiter-Glo luminescence, 16 h; series mostly up to 92.4 µM
Method in brief: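 HEK293T PR-UAS-bla, 2% charcoal-stripped FBS; 4 hr pre-plate; cpd + R5020, 16 h 37C; LiveBLAzer read first; then CellTiter-Glo 30 min RT, luminescence.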
Potency means the concentration at half of the fitted maximal effect.

Which Potency does the source give for `N#CCCCCC#N` here?
The Potency was “inactive”.

Which Potency does the source give for `C[N+](C)(C)CC(=O)O` here?
The Potency was “inactive”.

With `O=S(=O)(O)C(F)(F)C(F)(F)C(F)(F)C(F)(F)C(F)(F)C(F)(F)C(F)(F)C(F)(F)F` as the compound, how does the Potency read?
Its Potency is 29.2 µM (active) and 19.3 µM (active).

With `CC(C)(C#N)N=NC(C)(C)C#N` as the compound, how does the Potency read?
Its Potency is “inactive”.

For `CCCCCCCCCC(CC)c1ccc(S(=O)(=O)O)cc1` (configuration not stated), which Potency is on record?
Its Potency is 30.9 µM (active) and 29.8 µM (active) and 27.3 µM (active).

Which Potency does the source give for `Clc1ccc(C(Cl)(Cl)Cl)cc1` here?
Its Potency is “inactive”.

Which Potency does the source give for `ClCC(Cl)CCl` here?
The Potency was “inactive”.

With `CCCCOCCOC(C)=O` as the compound, how does the Potency read?
Its Potency is “inactive”.

Which Potency does the source give for `CCC(=O)Nc1ccc(Cl)c(Cl)c1` here?
The Potency was “inactive”.

Which Potency does the source give for `CCC[CH2][Sn]([Cl])([CH2]CCC)[CH2]CCC` here?
Its Potency is 1.73 µM (active) and 3.44 µM (active).

Which Potency does the source give for `ClC(Cl)=C(Cl)C(Cl)=C(Cl)Cl` here?
Its Potency is “inactive”.

For `CCCCC(C#N)(Cn1cncn1)c1ccc(Cl)cc1` (configuration not stated), which Potency is on record?
The Potency was “inactive”.

For `O=C1Nc2ccc(Cl)cc2C(c2ccccc2)=NC1O` (configuration not stated), which Potency is on record?
The Potency was “inactive”.

For `CCOP(=S)(OCC)SCn1c(=O)oc2cc(Cl)ccc21`, which Potency is on record?
Its Potency is “inactive”.

For `CNC(=S)S`, which Potency is on record?
Its Potency is “inactive”.

For `C[C@]12CC[C@H]3[C@@H](CCC4=CC(=O)CC[C@@H]43)[C@@H]1CC[C@@H]2O`, which Potency is on record?
Its Potency is “inactive”.

With `c1ccc(C2CO2)cc1` (configuration not stated) as the compound, how does the Potency read?
Its Potency is “inactive”.

With `CC(C)(c1ccccc1)c1ccc(O)c(C(C)(C)c2ccccc2)c1` as the compound, how does the Potency read?
The Potency was 17.1 µM (active) and 48.6 µM (active).

With `CC[n+]1c(-c2ccccc2)c2cc(N)ccc2c2ccc(N)cc21` as the compound, how does the Potency read?
Its Potency is 5.31 µM (active).

With `CCOP(=O)(O)OCC` (tested in a mixture with another compound) as the compound, how does the Potency read?
Its Potency is “inactive”.

With `CC(C)(c1ccc(OCC2CO2)cc1)c1ccc(OCC2CO2)cc1` (configuration not stated) as the compound, how does the Potency read?
Its Potency is “inactive”.

For `C[C@]12CCC(=O)C=C1CC[C@@H]1[C@@H]2CC[C@@]2(C)[C@H]1CC[C@]2(C)O`, which Potency is on record?
The Potency was “inactive”.

For `O=C1C(Cl)=C(Cl)C(=O)c2ccccc21`, which Potency is on record?
The Potency was 61.3 µM (active) and 61.1 µM (active).

Experiment: qHTS assay to identify small molecule agonists of the progesterone receptor (PR) signaling pathway - cell viability counter screen (AID 1346799; calls by dose curve; further: nearly all actives have a fitted effect of over 45% in size)
Conditions: PR-UAS-bla HEK293T viability, CellTiter-Glo luminescence, 16 h; series mostly up to 92.4 µM
Method in brief: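 Luminescence from CellTiter-Glo, added after the beta-lactamase FRET read in the same wells, gave cytotoxicity in PR-UAS-bla HEK293T cells treated with compounds for 16 hr at 37C.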

For `Nc1ccc([N+](=O)[O-])cc1N`, which Potency is on record?
Its Potency is “inactive”.

With `N#CCCCCC#N` as the compound, how does the Potency read?
The Potency was “inactive”.

Which Potency does the source give for `C[N+](C)(C)CC(=O)O` here?
The Potency was “inactive”.

With `O=S(=O)(O)C(F)(F)C(F)(F)C(F)(F)C(F)(F)C(F)(F)C(F)(F)C(F)(F)C(F)(F)F` as the compound, how does the Potency read?
The Potency was 41.2 µM (active) and inactive and 17.2 µM (active).

For `CC(C)(C#N)N=NC(C)(C)C#N`, which Potency is on record?
Its Potency is “inactive”.

For `Cl`, which Potency is on record?
The Potency was “inactive”.

With `CCCCCCCCCC(CC)c1ccc(S(=O)(=O)O)cc1` (configuration not stated) as the compound, how does the Potency read?
The Potency was 27 µM (active) [middle of 4 runs].

For `O=[N+]([O-])c1ccc(Cl)c([N+](=O)[O-])c1`, which Potency is on record?
The Potency was 27.7 µM (active) and 27.3 µM (active).

With `Clc1ccc(C(Cl)(Cl)Cl)cc1` as the compound, how does the Potency read?
The Potency was “inactive”.

With `C[N+](C)(C)C` as the compound, how does the Potency read?
The Potency was “inactive”.

Which Potency does the source give for `CCCCOCC1CO1` (configuration not stated) here?
Its Potency is “inactive”.

With `ClCC(Cl)CCl` as the compound, how does the Potency read?
The Potency was “inactive”.

Which Potency does the source give for `CCCCOCCOC(C)=O` here?
The Potency was “inactive”.

With `NN=C(N)N` as the compound, how does the Potency read?
Its Potency is “inactive”.

With `COP(=S)(OC)Oc1ccc(S(=O)(=O)N(C)C)cc1` as the compound, how does the Potency read?
Its Potency is “inactive”.

With `CCC(=O)Nc1ccc(Cl)c(Cl)c1` as the compound, how does the Potency read?
The Potency was “inactive”.

With `CCC[CH2][Sn]([Cl])([CH2]CCC)[CH2]CCC` as the compound, how does the Potency read?
Its Potency is 1.73 µM (active) and 2.17 µM (active).

With `[Cl-].[Cl-].[Cl-].[Fe+3]` as the compound, how does the Potency read?
The Potency was “inactive”.

With `ClC(Cl)=C(Cl)C(Cl)=C(Cl)Cl` as the compound, how does the Potency read?
The Potency was “inactive”.

With `CCCCC(C#N)(Cn1cncn1)c1ccc(Cl)cc1` (configuration not stated) as the compound, how does the Potency read?
The Potency was “inactive”.

For `CCOP(=S)(OCC)SCSC(C)(C)C`, which Potency is on record?
The Potency was “inactive”.

With `C[N+](C)(C)CC(=O)[O-]` as the compound, how does the Potency read?
Its Potency is “inactive”.

For `O=NN(c1ccccc1)c1ccccc1`, which Potency is on record?
The Potency was “inactive”.

For `O=C1Nc2ccc(Cl)cc2C(c2ccccc2)=NC1O` (configuration not stated), which Potency is on record?
The Potency was “inactive”.

With `CCOP(=S)(OCC)SCn1c(=O)oc2cc(Cl)ccc21` as the compound, how does the Potency read?
The Potency was “inactive”.

Which Potency does the source give for `CC1CC(=O)O1` (configuration not stated) here?
Its Potency is “inactive”.

With `CNC(=S)S` as the compound, how does the Potency read?
The Potency was “inactive”.

Which Potency does the source give for `c1ccc(C2CO2)cc1` (configuration not stated) here?
The Potency was “inactive”.

Which Potency does the source give for `CCC1(c2ccc(N)cc2)CCC(=O)NC1=O` (configuration not stated) here?
The Potency was “inactive”.

Which Potency does the source give for `CC(C)(c1ccccc1)c1ccc(O)c(C(C)(C)c2ccccc2)c1` here?
The Potency was 42.9 µM (active) and 27.3 µM (active).

With `CC[n+]1c(-c2ccccc2)c2cc(N)ccc2c2ccc(N)cc21` as the compound, how does the Potency read?
The Potency was 3.76 µM (active).

With `CCOP(=O)(O)OCC` (tested in a mixture with another compound) as the compound, how does the Potency read?
The Potency was “inactive”.

Which Potency does the source give for `O=C(O)c1nn(Cc2ccc(Cl)cc2Cl)c2ccccc12` here?
The Potency was “inactive”.

For `CC(C)(c1ccc(OCC2CO2)cc1)c1ccc(OCC2CO2)cc1` (configuration not stated), which Potency is on record?
Its Potency is “inactive”.

With `O=C1C(Cl)=C(Cl)C(=O)c2ccccc21` as the compound, how does the Potency read?
Its Potency is 61.1 µM (active).

Experiment: qHTS assay to identify small molecule antagonists of the TGF-beta/Smad signaling pathway - cell viability counter screen (AID 1346824); further: nearly all actives have a fitted effect of over 50% in size
Conditions: SBE-bla HEK293T viability, CellTiter-Glo luminescence; series mostly up to 76.8 µM
Method in brief: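 Cytotoxicity counter-screen run in the same wells as the beta-lactamase Smad reporter read: CellTiter-Glo luminescence after 30 min at room temperature. HEK 293T SBE-bla cells had 5 hr compound exposure at 37 C with TGF-beta1 (0.25 ng/mL stock).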

Which Potency does the source give for `N#CCCCCC#N` here?
Its Potency is “inactive”.

With `C[N+](C)(C)CC(=O)O` as the compound, how does the Potency read?
Its Potency is “inactive”.

With `O=S(=O)(O)C(F)(F)C(F)(F)C(F)(F)C(F)(F)C(F)(F)C(F)(F)C(F)(F)C(F)(F)F` as the compound, how does the Potency read?
The Potency was “inactive”.

With `CC(C)(C#N)N=NC(C)(C)C#N` as the compound, how does the Potency read?
Its Potency is “inactive”.

For `Cl`, which Potency is on record?
Its Potency is “inactive”.

Which Potency does the source give for `CCCCCCCCCC(CC)c1ccc(S(=O)(=O)O)cc1` (configuration not stated) here?
Its Potency is “inactive”.

For `CC(C)=CC1C(C(=O)OCN2C(=O)C3=C(CCCC3)C2=O)C1(C)C` (configuration not stated), which Potency is on record?
The Potency was “inactive”.

Which Potency does the source give for `C[N+](C)(C)C` here?
Its Potency is “inactive”.

With `ClCC(Cl)CCl` as the compound, how does the Potency read?
The Potency was “inactive”.

Which Potency does the source give for `CCCCOCCOC(C)=O` here?
The Potency was “inactive”.

For `NN=C(N)N`, which Potency is on record?
The Potency was “inactive”.

Which Potency does the source give for `COP(=S)(OC)Oc1ccc(S(=O)(=O)N(C)C)cc1` here?
The Potency was “inactive”.

With `CCC(=O)Nc1ccc(Cl)c(Cl)c1` as the compound, how does the Potency read?
Its Potency is “inactive”.

With `CCC[CH2][Sn]([Cl])([CH2]CCC)[CH2]CCC` as the compound, how does the Potency read?
The Potency was 1.38 µM (active) and 2.19 µM (active).

With `[Cl-].[Cl-].[Cl-].[Fe+3]` as the compound, how does the Potency read?
Its Potency is “inactive”.

For `ClC(Cl)=C(Cl)C(Cl)=C(Cl)Cl`, which Potency is on record?
The Potency was “inactive”.

Which Potency does the source give for `CCCCC(C#N)(Cn1cncn1)c1ccc(Cl)cc1` (configuration not stated) here?
The Potency was “inactive”.

Which Potency does the source give for `CCOP(=S)(OCC)SCSC(C)(C)C` here?
Its Potency is “inactive”.

For `C[N+](C)(C)CC(=O)[O-]`, which Potency is on record?
The Potency was “inactive”.

For `O=NN(c1ccccc1)c1ccccc1`, which Potency is on record?
Its Potency is “inactive”.

Which Potency does the source give for `CCOP(=S)(OCC)SCn1c(=O)oc2cc(Cl)ccc21` here?
Its Potency is “inactive”.

Which Potency does the source give for `CC1CC(=O)O1` (configuration not stated) here?
The Potency was “inactive”.

For `CNC(=S)S`, which Potency is on record?
The Potency was “inactive”.

For `c1ccc(C2CO2)cc1` (configuration not stated), which Potency is on record?
Its Potency is “inactive”.

For `CCC1(c2ccc(N)cc2)CCC(=O)NC1=O` (configuration not stated), which Potency is on record?
The Potency was “inactive”.

For `CC(C)(c1ccccc1)c1ccc(O)c(C(C)(C)c2ccccc2)c1`, which Potency is on record?
The Potency was 54.4 µM (active) and 43.6 µM (active).

For `CC[n+]1c(-c2ccccc2)c2cc(N)ccc2c2ccc(N)cc21`, which Potency is on record?
Its Potency is “inactive”.

With `CC(C)(c1ccc(OCC2CO2)cc1)c1ccc(OCC2CO2)cc1` (configuration not stated) as the compound, how does the Potency read?
Its Potency is “inactive”.

For `C[C@]12CCC(=O)C=C1CC[C@@H]1[C@@H]2CC[C@@]2(C)[C@H]1CC[C@]2(C)O`, which Potency is on record?
Its Potency is “inactive”.
